From article PMC7862700, “An all-to-all approach to the identification of sequence-specific readers for epigenetic DNA modifications on cytosine”

Experiments:
Assay in all cases: DAPPL (digital affinity profiling via proximity ligation, sequencing); 10 mM Tris-HCl pH 7.5, 50 mM NaCl, 1 mM DTT, 4% glycerol, room temperature, 30 min; GST-TFs on glutathione beads, 16-mer random dsDNA library, 0.1% formaldehyde crosslink after washing; high values mean tight binding
Details in all cases: protein: recombinant; tags: N-terminal GST; dsDNA, one strand shown
FLI1 = target: T1, FLI1 (Homo sapiens, UniProt Q01543 1-452)
T1 sequence: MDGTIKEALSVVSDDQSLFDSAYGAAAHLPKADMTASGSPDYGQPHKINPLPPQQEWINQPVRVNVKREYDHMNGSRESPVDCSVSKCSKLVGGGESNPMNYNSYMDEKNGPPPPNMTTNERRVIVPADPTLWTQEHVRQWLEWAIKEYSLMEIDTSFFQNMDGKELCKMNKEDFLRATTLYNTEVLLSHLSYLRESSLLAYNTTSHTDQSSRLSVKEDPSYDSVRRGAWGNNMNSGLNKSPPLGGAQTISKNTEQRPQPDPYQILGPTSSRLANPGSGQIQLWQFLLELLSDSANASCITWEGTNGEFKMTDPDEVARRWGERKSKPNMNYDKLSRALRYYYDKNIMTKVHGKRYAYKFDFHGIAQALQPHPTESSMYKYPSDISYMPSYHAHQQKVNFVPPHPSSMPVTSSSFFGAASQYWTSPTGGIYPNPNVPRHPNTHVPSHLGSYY
In short: (§1)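 Pools were built from human transcription factors expressed in yeast as GST fusions, captured on glutathione beads and DNA-barcoded, along with a tag-only sample. Incubation with 200 nmole of a 16-mer random double-stranded DNA library lasted 30 min at room temperature in Tris/NaCl/DTT/glycerol buffer, and was followed by washing, 0.1% formaldehyde crosslinking, proximity ligation, PCR amplification and Illumina NextSeq500 sequencing. Binding signal is the quotient of each hexamer's read frequency for a factor and its frequency for the tag-only sample.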

ELK1 = target: T2, ELK1 (Homo sapiens, UniProt P19419 1-428)
T2 sequence: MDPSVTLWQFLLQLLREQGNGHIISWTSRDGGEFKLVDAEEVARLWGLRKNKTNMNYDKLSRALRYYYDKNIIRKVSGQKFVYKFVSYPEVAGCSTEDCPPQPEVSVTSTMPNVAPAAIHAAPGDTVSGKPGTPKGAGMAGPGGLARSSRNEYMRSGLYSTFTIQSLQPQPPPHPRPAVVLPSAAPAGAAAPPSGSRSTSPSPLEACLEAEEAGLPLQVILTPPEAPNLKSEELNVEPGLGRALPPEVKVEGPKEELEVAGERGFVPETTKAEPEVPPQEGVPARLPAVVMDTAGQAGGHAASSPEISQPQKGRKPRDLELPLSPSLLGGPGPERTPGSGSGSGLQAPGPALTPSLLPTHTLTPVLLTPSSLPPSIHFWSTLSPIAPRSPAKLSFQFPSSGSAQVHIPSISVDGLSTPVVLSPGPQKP
In short: as §1

GABPA = target: T3, GABPA (Homo sapiens, UniProt Q06546 1-454)
T3 sequence: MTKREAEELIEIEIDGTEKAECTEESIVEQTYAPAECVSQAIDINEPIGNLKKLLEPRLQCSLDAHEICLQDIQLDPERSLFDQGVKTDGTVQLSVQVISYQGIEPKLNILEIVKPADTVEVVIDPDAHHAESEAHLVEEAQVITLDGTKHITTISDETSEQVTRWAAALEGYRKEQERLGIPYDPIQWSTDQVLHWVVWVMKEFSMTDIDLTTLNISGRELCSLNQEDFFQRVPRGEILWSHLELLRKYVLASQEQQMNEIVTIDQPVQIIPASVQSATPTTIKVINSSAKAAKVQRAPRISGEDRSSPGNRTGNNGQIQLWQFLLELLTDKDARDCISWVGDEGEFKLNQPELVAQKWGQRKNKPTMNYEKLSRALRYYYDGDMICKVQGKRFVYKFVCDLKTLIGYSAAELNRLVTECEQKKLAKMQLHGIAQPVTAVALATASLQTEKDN
In short: as §1

ERG = target: T4, ERG (Homo sapiens, UniProt P11308 1-479)
T4 sequence: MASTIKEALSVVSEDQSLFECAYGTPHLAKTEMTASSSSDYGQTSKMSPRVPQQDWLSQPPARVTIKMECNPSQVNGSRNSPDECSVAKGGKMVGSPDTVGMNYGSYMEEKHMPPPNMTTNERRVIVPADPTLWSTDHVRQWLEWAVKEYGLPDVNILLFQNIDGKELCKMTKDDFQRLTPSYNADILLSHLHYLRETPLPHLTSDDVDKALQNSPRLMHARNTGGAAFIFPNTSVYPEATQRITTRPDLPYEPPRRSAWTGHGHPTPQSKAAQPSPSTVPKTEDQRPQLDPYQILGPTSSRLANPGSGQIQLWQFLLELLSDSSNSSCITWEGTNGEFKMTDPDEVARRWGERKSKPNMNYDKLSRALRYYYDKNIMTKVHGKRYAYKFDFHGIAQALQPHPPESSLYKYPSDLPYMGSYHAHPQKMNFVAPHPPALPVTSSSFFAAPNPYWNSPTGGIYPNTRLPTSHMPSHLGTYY
In short: as §1

ELF1 = ELF1 (Homo sapiens, UniProt P32519 1-619)
ELF1, sequence (P32519 whole entry): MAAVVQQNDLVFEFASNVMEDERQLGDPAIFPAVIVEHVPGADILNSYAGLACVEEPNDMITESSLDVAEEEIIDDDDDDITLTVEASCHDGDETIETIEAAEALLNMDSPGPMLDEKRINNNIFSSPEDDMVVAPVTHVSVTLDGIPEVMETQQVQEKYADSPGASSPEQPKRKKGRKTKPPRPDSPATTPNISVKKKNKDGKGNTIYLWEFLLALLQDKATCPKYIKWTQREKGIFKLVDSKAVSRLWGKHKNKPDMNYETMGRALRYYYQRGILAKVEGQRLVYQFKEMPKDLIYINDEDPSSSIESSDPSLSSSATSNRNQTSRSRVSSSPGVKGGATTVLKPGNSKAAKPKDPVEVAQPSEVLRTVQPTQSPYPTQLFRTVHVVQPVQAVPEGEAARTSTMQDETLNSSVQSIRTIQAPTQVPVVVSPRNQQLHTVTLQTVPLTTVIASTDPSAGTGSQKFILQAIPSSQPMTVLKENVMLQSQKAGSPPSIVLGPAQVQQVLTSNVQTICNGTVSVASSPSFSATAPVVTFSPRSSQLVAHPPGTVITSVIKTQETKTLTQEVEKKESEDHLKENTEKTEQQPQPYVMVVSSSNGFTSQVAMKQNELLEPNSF
In short: as §1

EHF = target: T5, EHF (Homo sapiens, UniProt Q9NZC4 1-300)
T5 sequence: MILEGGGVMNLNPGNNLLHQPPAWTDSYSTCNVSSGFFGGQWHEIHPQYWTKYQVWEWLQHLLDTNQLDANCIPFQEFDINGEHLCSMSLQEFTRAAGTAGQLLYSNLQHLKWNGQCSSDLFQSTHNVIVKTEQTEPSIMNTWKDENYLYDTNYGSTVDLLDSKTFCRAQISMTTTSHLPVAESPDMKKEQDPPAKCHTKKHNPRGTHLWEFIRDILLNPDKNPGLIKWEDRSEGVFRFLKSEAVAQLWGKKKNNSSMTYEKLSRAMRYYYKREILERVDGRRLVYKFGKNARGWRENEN
In short: as §1

SPI1 = SPI1 (Homo sapiens, UniProt P17947 1-270)
In short: as §1

SPIB = SPIB (Homo sapiens, UniProt Q01892 1-262)
SPIB, sequence (Q01892 whole entry): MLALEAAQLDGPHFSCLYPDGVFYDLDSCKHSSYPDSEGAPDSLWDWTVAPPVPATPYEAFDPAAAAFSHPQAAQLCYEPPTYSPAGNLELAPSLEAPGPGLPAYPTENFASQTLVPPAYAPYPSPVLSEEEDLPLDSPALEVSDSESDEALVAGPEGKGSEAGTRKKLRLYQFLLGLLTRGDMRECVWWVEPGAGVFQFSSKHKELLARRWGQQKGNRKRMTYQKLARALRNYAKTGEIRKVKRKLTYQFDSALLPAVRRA
In short: as §1

ELK3 = target: T6, ELK3 (Homo sapiens, UniProt P41970 1-407)
T6 sequence: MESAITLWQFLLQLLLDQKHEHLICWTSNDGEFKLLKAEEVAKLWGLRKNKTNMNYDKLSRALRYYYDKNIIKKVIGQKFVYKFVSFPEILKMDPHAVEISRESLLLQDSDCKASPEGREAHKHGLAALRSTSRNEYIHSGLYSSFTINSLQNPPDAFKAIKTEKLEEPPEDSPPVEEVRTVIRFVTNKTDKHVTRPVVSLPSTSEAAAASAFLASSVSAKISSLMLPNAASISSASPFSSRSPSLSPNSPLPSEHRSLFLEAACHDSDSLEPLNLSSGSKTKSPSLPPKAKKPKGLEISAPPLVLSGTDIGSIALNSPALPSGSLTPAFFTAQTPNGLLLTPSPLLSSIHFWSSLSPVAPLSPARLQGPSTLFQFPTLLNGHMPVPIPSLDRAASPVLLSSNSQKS
In short: as §1

FEV = target: T7, FEV (Homo sapiens, UniProt Q99581 1-238)
T7 sequence: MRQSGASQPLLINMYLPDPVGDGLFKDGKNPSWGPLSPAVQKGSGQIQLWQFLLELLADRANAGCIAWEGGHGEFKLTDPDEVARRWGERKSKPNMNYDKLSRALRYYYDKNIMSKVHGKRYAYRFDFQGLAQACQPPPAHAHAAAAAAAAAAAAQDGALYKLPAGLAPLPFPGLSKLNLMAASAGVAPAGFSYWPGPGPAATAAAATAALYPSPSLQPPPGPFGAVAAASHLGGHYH
In short: as §1

ETV5 = ETV5 (Homo sapiens, UniProt P41161 1-510)
ETV5, sequence (P41161 whole entry): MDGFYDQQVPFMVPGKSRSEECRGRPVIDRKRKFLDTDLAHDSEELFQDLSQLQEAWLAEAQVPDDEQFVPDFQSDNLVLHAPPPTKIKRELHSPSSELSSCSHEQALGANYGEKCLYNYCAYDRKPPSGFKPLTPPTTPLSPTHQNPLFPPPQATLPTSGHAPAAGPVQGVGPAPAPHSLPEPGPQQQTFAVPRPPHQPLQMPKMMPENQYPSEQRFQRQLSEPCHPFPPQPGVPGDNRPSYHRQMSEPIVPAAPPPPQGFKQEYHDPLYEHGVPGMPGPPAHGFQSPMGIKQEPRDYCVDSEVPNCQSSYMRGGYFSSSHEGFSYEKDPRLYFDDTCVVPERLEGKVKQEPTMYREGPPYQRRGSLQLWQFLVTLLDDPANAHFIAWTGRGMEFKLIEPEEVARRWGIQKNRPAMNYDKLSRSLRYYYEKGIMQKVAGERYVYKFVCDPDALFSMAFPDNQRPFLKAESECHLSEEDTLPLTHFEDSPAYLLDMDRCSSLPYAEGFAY
In short: as §1

SPIC = target: T8, SPIC (Homo sapiens, UniProt Q8N5J4 1-248)
T8 sequence: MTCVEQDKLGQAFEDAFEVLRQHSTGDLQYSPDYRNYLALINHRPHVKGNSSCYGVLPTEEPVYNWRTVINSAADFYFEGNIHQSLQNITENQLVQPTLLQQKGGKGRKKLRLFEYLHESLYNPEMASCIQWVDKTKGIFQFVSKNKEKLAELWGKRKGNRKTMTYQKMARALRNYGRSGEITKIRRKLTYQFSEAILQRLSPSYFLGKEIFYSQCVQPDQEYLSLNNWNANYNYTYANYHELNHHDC
In short: as §1

ELF4 = ELF4 (Homo sapiens, UniProt Q99607 1-663)
ELF4, sequence (Q99607 whole entry): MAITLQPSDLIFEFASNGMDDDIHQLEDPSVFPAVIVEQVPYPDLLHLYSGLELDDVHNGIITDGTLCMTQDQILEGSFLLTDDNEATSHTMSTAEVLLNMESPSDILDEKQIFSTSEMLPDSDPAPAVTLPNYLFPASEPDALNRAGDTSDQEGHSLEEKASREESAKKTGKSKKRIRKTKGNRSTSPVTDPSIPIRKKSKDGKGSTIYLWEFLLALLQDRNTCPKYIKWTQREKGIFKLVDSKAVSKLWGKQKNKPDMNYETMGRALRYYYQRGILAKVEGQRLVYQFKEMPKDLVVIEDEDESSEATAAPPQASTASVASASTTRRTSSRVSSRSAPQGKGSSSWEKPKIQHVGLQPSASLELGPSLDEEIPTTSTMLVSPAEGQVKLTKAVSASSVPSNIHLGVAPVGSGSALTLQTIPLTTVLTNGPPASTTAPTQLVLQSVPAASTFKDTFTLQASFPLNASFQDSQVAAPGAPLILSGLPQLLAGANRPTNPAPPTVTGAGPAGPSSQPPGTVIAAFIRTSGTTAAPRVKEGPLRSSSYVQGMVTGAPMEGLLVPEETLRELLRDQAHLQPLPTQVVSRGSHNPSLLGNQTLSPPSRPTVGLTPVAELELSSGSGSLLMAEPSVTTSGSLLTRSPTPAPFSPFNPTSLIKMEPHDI
In short: as §1

ELK4 = target: T9, ELK4 (Homo sapiens, UniProt P28324-2 1-405)
T9 sequence: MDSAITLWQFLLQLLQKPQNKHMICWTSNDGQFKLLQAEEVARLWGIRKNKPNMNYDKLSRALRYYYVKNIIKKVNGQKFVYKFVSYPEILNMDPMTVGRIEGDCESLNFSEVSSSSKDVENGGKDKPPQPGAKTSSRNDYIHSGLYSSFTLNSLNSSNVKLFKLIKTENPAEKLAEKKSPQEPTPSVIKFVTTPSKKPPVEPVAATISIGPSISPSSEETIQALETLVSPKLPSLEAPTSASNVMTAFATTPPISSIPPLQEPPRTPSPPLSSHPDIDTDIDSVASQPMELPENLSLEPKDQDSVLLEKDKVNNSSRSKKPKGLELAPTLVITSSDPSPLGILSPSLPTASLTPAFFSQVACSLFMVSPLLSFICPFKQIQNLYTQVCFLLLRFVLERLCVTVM
In short: as §1

ETV2 = target: T10, ETV2 (Homo sapiens, UniProt O00321 1-342)
T10 sequence: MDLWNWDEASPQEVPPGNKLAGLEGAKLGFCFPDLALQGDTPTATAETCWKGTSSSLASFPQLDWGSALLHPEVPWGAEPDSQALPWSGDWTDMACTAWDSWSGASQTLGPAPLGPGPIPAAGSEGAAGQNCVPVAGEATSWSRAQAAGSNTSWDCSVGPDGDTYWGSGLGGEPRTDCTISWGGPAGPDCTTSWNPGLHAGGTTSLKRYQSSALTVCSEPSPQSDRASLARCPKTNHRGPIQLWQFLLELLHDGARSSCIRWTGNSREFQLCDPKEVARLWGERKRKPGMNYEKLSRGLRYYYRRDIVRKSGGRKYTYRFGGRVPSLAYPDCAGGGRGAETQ
In short: as §1

ELF3 = target: T11, ELF3 (Homo sapiens, UniProt P78545 1-371)
T11 sequence: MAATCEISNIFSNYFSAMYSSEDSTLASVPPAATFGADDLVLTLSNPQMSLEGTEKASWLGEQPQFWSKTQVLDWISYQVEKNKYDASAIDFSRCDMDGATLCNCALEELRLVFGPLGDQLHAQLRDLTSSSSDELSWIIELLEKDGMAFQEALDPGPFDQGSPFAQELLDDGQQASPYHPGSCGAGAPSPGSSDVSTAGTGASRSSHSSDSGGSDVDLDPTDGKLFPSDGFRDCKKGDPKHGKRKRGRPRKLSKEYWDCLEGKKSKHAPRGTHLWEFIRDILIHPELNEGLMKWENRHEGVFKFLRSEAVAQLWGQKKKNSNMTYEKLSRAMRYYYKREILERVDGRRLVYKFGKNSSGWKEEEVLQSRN
In short: as §1

ETV1 = ETV1 (Homo sapiens, UniProt P50549 1-477)
ETV1, sequence (P50549 whole entry): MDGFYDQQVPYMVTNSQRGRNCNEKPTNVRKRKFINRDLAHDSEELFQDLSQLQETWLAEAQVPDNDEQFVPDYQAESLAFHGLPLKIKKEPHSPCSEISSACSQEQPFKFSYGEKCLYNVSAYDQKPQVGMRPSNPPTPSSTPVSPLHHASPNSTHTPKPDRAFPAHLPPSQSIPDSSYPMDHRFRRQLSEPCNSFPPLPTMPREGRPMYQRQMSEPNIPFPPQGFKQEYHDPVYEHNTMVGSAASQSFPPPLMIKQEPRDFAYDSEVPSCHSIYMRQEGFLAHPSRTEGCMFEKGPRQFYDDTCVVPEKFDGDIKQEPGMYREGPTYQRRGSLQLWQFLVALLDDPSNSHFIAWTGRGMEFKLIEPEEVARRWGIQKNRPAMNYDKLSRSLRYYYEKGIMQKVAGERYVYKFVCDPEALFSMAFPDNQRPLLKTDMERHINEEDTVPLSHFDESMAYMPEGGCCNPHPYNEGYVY
In short: as §1

Question: CTGTCC was tested. Which binding signal (FLI1) did it give?
Answer: 1.34 fold enrichment (6-mer frequency, TF over GST control)

Question: What about the binding signal (ELK1) of the same sequence?
Answer: 1.22 fold enrichment (6-mer frequency, TF over GST control)

Question: And the binding signal (GABPA)?
Answer: 1.29 fold enrichment (6-mer frequency, TF over GST control)

Question: And the binding signal (ERG)?
Answer: 1.28 fold enrichment (6-mer frequency, TF over GST control)

Question: What about the binding signal (ELF1) of the same sequence?
Answer: 1.28 fold enrichment (6-mer frequency, TF over GST control)

Question: What about the binding signal (EHF) of the same sequence?
Answer: 1.36 fold enrichment (6-mer frequency, TF over GST control)

Question: What about the binding signal (SPI1) of the same sequence?
Answer: 1.25 fold enrichment (6-mer frequency, TF over GST control)

Question: What about the binding signal (SPIB) of the same sequence?
Answer: 1.27 fold enrichment (6-mer frequency, TF over GST control)

Question: And the binding signal (ELK3)?
Answer: 1.1 fold enrichment (6-mer frequency, TF over GST control)

Question: And the binding signal (FEV)?
Answer: 1.19 fold enrichment (6-mer frequency, TF over GST control)

Question: What about the binding signal (ETV5) of the same sequence?
Answer: 1.41 fold enrichment (6-mer frequency, TF over GST control)

Question: And the binding signal (SPIC)?
Answer: 1.13 fold enrichment (6-mer frequency, TF over GST control)

Question: What about the binding signal (ELF4) of the same sequence?
Answer: 1.28 fold enrichment (6-mer frequency, TF over GST control)

Question: What about the binding signal (ELK4) of the same sequence?
Answer: 1.24 fold enrichment (6-mer frequency, TF over GST control)

Question: And the binding signal (ETV2)?
Answer: 1.2 fold enrichment (6-mer frequency, TF over GST control)

Question: What about the binding signal (ELF3) of the same sequence?
Answer: 1.17 fold enrichment (6-mer frequency, TF over GST control)

Question: What about the binding signal (ETV1) of the same sequence?
Answer: 1.4 fold enrichment (6-mer frequency, TF over GST control)

Question: Which results are given for CATCCG?
Answer: binding signal (FLI1): 2.09 fold enrichment (6-mer frequency, TF over GST control); binding signal (ELK1): 2.2 fold enrichment (6-mer frequency, TF over GST control); binding signal (GABPA): 1.86 fold enrichment (6-mer frequency, TF over GST control); binding signal (ERG): 2.45 fold enrichment (6-mer frequency, TF over GST control); binding signal (ELF1): 1.86 fold enrichment (6-mer frequency, TF over GST control); binding signal (EHF): 2.19 fold enrichment (6-mer frequency, TF over GST control); binding signal (SPI1): 2.01 fold enrichment (6-mer frequency, TF over GST control); binding signal (SPIB): 2.29 fold enrichment (6-mer frequency, TF over GST control); binding signal (ELK3): 2.5 fold enrichment (6-mer frequency, TF over GST control); binding signal (FEV): 2.77 fold enrichment (6-mer frequency, TF over GST control); binding signal (ETV5): 2.19 fold enrichment (6-mer frequency, TF over GST control); binding signal (SPIC): 2.11 fold enrichment (6-mer frequency, TF over GST control); binding signal (ELF4): 1.82 fold enrichment (6-mer frequency, TF over GST control); binding signal (ELK4): 1.71 fold enrichment (6-mer frequency, TF over GST control); binding signal (ETV2): 2.11 fold enrichment (6-mer frequency, TF over GST control); binding signal (ELF3): 1.9 fold enrichment (6-mer frequency, TF over GST control); binding signal (ETV1): 2.19 fold enrichment (6-mer frequency, TF over GST control)
